In PubChem BioAssay (NCATS) one finds Potency and activity change, negative = inhibition data, which are given here for nine molecules.

Molecules are shown by their SMILES. A number with no mark means an inactive call. Inconclusive results are not listed. Activity calls are given as the source filed them. Unless noted, the call rests on the fitted dose curve; in most records, active means well fitted curve in either direction with a large enough effect (not every such curve was filed as active); inconclusive means small, poorly fitted or top-dose-only effect, or another doubt; inactive means flat fitted curve, though single readings scatter.

Assay [1] addresses Lysosomal acid glucosylceramidase (Homo sapiens) (UniProt P04062). Put plainly: Glucocerebrosidase-p2 (AID 348; in the data active means potency below about 10 µM; further: potency means the concentration at half of the fitted maximal effect). To be noted: purified GBA, blue fluorogenic substrate, 40 min. Summed up:
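Compounds titrated from 0.6 nM upwards against 0.2 nM enzyme in pH 5.9 citric acid/KH2PO4, taurocholate, tween-20; blue fluorogenic substrate 80 uM, 40 min room temperature, stopped and read Ex 365/Em 440 for AC50.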

The nature of assay [2]: AP1 Signaling Pathway (AID 357).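 Further: ME-180 reporter cells stimulated with EGF at its EC50 level; on the % scale 0 is the no-effect control and ±100 the full control effect.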 The settings on record: ME-180 (cervical carcinoma) AP-1-bla reporter, EGF-induced, beta-lactamase ratio, 5 h; at 7.69 µM (top of the series) unless noted. Summed up: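 AP-1-bla ME-180 cells, Opti-MEM + 0.5% dialyzed FBS, plated overnight 37 °C. Cpd titration + EC50 EGF, 5 h 37 °C. CCF4 2.5 h RT; ex 405, em 460/530 ratio → %activity, AC50.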
Assay [3] concerns the target Cytochrome P450 1A2 (Homo sapiens) (UniProt P05177). Put plainly: p450-cyp1a2 (AID 410; calls by dose curve; further: potency means the concentration at half of the fitted maximal effect). To be noted: recombinant CYP1A2, luciferin-ME demethylation, luminescence; series mostly up to 11.4 µM. Summed up:
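Human CYP1A2 (20nM) demethylated Luciferin-ME at its Km (100uM) in 100mM KPO4. After 10 min compound preincubation, NADPH regeneration ran the reaction 60 min at room temperature. Luciferin was read by luminescence, normalized to 57 uM furafylline.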

Assay [4] in a line: NFAT Signaling Pathway (AID 444).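 Further: carbachol stimulus at about its EC50 of 1 µM final; on the % scale 0 is the no-effect control and ±100 the full control effect.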 The settings on record: Jurkat NFAT-bla M1, carbachol, beta-lactamase ratio, 5 h; at 7.69 µM (top of the series) unless noted. The procedure, abridged:
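Jurkat cells with NFAT-driven β-lactamase reporter and co-expressed M1 receptor, stimulated with carbachol (final 1 uM, ~EC50), compound titration, 5 h at 37 °C. CCF4 loaded 1 h at RT; 460/530 nm ratio gave %activity and AC50.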

Assay [5] deals with Glucocorticoid receptor (Homo sapiens) (UniProt P04150). Put plainly: GR-GFP Redistribution (AID 450;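 active means compounds whose dose series gives a full or clear partial fitted curve of increased nuclear translocation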; further: potency means the concentration at half of the fitted maximal effect). The settings on record: U2OS GR-GFP nuclear translocation, laser cytometry, 2 h.
The target is the same in assay [6]. Description: GR-EFC Redistribution (AID 451; calls by dose curve; further: potency means the concentration at half of the fitted maximal effect). The settings on record: CHO-K1 GR-EFC translocation, beta-gal luminescence, 2 h. Summed up: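 CHO-K1 cells expressing nuclear EA and GR-ED fragments of b-gal; compounds titrated up to 46 uM final, 2 h at 37 C. GR nuclear translocation read as complemented b-gal luminescence after 1 h RT detection.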
For assay [7], the target named is Mitogen-activated protein kinase 10 (Mus musculus) (UniProt Q61831). Put plainly: JNK3 AlphaScreen Assay (AID 530).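 Further: kinase came from lysate of stimulated human HepG2 cells; signal reports phosphorylation of biotinylated GST-cJun 1-79 at Ser73 with 10 µM ATP; on the % scale 0 is the no-effect control and ±100 the full control effect.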 To be noted: JNK3 lysate, c-Jun phosphorylation; series mostly up to 11.4 µM. The procedure, abridged: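 qHTS format: compounds tested as titrations against IL-1beta/TNF-alpha-activated HepG2 lysate JNK3 with biotin-GST-cJun substrate and 10 uM ATP at room temperature. Loss of anti-phospho-cJun AlphaScreen signal indicates inhibition.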
On the technique in general: In Alpha technology, singlet oxygen from a donor bead excites a nearby acceptor bead.

Assay [8] has as its target 3',5'-cyclic-AMP phosphodiesterase 4B (Homo sapiens) (UniProt Q07343). Description: qHTS Assay for Inhibitors of PDE-IV (AID 607; active means well fitted activation curve with a large enough effect in the main read-out, with a control signal flat, not every such curve was filed as active; further: % of control where 0% means no effect). The settings on record: HEK293 ACTOne CNG channel cells, membrane potential fluorescence; series mostly up to 22.9 µM. Summed up: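 Cell-based read-out of cAMP via a modified cyclic nucleotide-gated channel and membrane potential dye (535/590 nm) in HEK293 cells expressing PDE4 endogenously. Compounds tested up to 22.9 uM final; 100 uM RO 20-1724 reference.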
In general terms: Quantitative high-throughput screening tests each substance at several concentrations.

In assay [9] the target is Cytochrome P450 2C9 (Homo sapiens) (UniProt P11712). Description: qHTS Assay for Inhibitors and Substrates of Cytochrome P450 2C9 (AID 883; active means well fitted curve in the direction sought with a large enough effect; an effect the other way counts as inactive or inconclusive; further: potency means the concentration at half of the fitted maximal effect; nearly all actives have a fitted effect of over 60% in size). To be noted: recombinant CYP2C9, luciferin-H luminescence, 60 min; series mostly up to 11.4 µM. The procedure, abridged: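 Signal: luciferase luminescence reporting luciferin produced by CYP2C9. Conditions: 10nM enzyme, Luciferin-H 100uM at KM, 25mM KPO4, 37C, 60 min NADPH-driven reaction. Reference: 57uM sulphaphenazole as 100% inhibition.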

Assay [10] deals with Cytochrome P450 3A4 (Homo sapiens) (UniProt P08684). Description: qHTS Assay for Activators of Cytochrome P450 3A4 (AID 885; active means well fitted curve in the direction sought with a large enough effect; an effect the other way counts as inactive or inconclusive; further: nearly all actives have a fitted effect of over 65% in size). The settings on record: recombinant CYP3A4, Luciferin-PPXE luminescence, 60 min; series mostly up to 11.4 µM. The procedure, abridged: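 Signal was normalized against complete inhibition by 57 uM ketoconazole. The reaction used 20nM CYP3A4 with 25uM Luciferin-PPXE, 10-min compound preincubation and a 60-min NADPH-supported step at RT.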

The target in assay [11] is Cytochrome P450 2C19 (Homo sapiens) (UniProt P33261). Description: qHTS Assay for Inhibitors and Substrates of Cytochrome P450 2C19 (AID 899; active means well fitted curve in the direction sought with a large enough effect; an effect the other way counts as inactive or inconclusive; further: potency means the concentration at half of the fitted maximal effect; nearly all actives have a fitted effect of over 60% in size). The settings on record: recombinant CYP2C19, luciferin-H EGE luminescence; series mostly up to 11.4 µM. The procedure, abridged: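 Signal comes from luciferase acting on luciferin released by CYP2C19-mediated hydroxylation of Luciferin-H EGE, 10uM (KM). Assay mix: 5nM enzyme, 50mM KPO4; 60 min at 37C with NADPH regeneration. Data normalized against 57uM ketoconazole.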
Chain of Cytochrome P450 2C19 (Homo sapiens) (P33261 whole entry, looked up): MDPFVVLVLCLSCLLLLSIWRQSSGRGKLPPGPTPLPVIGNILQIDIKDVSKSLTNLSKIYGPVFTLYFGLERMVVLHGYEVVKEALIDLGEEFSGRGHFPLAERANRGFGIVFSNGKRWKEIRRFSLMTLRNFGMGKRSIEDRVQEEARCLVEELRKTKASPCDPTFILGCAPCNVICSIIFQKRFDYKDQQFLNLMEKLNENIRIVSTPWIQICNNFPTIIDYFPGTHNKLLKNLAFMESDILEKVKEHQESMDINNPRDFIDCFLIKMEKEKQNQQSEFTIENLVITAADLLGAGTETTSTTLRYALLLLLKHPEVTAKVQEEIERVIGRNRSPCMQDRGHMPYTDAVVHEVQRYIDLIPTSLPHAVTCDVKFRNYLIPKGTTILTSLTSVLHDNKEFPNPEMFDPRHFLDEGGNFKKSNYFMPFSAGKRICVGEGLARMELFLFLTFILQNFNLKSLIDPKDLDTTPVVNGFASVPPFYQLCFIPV

Chain of Lysosomal acid glucosylceramidase (Homo sapiens) (P04062 whole entry, looked up): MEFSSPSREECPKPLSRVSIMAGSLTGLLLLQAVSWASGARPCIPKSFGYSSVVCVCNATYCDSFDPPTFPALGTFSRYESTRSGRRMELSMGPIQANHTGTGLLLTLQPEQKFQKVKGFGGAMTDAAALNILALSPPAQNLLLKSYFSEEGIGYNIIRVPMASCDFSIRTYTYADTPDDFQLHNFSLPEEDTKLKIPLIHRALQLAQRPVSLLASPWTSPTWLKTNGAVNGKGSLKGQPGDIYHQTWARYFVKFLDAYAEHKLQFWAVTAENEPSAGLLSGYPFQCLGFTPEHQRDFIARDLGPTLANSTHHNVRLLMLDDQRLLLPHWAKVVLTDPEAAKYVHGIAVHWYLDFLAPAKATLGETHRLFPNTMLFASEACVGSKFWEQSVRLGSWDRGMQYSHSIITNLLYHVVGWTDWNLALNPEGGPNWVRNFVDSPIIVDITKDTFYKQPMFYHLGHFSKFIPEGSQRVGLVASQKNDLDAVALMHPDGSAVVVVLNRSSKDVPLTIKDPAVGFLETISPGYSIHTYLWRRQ
Chain of Cytochrome P450 1A2 (Homo sapiens) (P05177 whole entry, looked up): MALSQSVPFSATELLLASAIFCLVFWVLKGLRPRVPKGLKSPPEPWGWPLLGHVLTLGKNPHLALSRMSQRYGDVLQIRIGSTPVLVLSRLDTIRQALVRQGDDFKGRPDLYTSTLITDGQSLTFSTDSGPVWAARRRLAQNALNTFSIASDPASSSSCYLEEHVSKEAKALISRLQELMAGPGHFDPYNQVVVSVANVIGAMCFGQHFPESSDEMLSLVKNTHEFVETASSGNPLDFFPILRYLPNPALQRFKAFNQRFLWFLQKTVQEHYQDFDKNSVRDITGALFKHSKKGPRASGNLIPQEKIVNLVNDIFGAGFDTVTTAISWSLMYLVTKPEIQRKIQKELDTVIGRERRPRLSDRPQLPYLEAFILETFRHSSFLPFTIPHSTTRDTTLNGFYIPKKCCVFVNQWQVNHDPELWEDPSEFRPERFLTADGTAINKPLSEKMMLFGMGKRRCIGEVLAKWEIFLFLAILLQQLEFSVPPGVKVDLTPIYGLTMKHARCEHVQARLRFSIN
Chain of 3',5'-cyclic-AMP phosphodiesterase 4B (Homo sapiens) (Q07343 whole entry, looked up): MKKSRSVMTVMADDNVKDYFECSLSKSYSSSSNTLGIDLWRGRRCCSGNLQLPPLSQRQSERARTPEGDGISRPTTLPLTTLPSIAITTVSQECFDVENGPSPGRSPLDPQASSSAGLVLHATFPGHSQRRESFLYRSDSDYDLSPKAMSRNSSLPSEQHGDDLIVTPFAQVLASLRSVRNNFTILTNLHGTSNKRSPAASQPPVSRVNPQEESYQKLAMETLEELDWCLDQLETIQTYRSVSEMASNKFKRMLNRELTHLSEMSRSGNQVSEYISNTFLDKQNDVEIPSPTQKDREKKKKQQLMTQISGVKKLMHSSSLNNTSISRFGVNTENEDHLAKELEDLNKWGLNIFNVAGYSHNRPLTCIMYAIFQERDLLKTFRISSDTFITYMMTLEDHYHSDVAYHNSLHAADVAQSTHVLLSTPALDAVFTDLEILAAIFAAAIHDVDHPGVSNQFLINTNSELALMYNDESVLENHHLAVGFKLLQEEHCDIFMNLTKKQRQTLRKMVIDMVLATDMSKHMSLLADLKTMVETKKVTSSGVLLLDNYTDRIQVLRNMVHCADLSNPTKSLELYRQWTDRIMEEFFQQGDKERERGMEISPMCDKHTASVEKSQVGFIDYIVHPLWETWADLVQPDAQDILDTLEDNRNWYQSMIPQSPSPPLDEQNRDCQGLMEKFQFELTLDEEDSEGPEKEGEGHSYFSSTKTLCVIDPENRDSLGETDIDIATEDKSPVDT
Chain of Glucocorticoid receptor (Homo sapiens) (P04150 whole entry, looked up, the tested form may be a part): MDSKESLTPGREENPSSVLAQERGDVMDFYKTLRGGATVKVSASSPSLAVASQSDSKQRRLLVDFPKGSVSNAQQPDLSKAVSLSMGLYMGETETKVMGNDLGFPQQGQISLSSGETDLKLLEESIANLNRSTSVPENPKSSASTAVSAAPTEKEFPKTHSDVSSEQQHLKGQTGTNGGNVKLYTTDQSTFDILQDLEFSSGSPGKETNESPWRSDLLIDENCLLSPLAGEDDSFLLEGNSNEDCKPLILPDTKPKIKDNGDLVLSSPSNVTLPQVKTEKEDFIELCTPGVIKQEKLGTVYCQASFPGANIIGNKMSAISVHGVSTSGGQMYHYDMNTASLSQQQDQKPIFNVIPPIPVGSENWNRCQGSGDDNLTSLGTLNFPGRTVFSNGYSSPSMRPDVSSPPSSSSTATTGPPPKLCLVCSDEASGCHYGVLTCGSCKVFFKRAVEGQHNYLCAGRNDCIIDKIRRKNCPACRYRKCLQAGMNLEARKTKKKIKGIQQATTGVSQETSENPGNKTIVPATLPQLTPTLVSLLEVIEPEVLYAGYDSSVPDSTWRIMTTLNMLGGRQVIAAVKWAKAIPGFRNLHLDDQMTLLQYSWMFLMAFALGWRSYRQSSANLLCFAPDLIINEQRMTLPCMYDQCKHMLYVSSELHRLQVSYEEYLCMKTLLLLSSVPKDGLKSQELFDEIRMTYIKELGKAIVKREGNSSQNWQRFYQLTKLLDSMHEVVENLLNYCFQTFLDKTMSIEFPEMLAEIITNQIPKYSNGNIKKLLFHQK
Chain of Cytochrome P450 2C9 (Homo sapiens) (P11712 whole entry, looked up): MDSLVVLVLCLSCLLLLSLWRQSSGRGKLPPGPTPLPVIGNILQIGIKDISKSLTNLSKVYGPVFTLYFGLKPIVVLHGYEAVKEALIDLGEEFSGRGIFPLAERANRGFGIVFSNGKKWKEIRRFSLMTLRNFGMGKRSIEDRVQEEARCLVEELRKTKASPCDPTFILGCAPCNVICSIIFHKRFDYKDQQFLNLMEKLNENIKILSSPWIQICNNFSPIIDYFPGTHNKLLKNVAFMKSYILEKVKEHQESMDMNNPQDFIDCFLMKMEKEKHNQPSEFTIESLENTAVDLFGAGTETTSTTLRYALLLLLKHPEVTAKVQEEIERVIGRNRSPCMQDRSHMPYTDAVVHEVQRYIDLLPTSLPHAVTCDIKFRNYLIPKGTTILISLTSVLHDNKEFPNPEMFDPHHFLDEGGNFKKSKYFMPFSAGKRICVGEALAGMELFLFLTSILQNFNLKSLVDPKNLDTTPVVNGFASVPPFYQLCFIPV
Chain of Cytochrome P450 3A4 (Homo sapiens) (P08684 whole entry, looked up): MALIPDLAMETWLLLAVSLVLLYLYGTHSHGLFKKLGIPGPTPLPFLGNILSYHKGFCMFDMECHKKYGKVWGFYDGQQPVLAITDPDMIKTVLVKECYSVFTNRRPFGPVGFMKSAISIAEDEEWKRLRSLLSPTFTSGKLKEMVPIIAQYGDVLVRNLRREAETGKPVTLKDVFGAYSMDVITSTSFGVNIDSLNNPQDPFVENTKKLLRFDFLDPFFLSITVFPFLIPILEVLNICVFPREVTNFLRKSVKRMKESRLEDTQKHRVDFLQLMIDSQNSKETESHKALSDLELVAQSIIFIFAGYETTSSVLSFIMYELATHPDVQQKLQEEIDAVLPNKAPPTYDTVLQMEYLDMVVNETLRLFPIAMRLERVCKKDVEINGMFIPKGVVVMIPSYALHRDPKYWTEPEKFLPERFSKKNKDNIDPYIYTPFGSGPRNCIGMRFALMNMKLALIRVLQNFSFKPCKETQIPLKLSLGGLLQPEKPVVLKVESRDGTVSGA

Consider `O=C(O)CCc1c2ccc(=O)c(O)c-2oc2c(O)c(O)ccc12`, for which the Potency is over 11.4 µM in assay [1], over 46 µM in [5] and over 9.22 µM in assay [6]. The results for the activity change, negative = inhibition in [2], in assay [3] and in [4] were 3.21%, -4% [at 2.29 µM] and 17.3%, respectively. In addition, the Potency entry in [7] and in assay [8] was “inactive” throughout.
As for `ON(CCc1ccncc1)Cc1ccccc1`, the Potency in assay [1] was over 11.4 µM; in [3], 1 µM (active); in assay [5] it was over 46 µM; in [6], over 9.22 µM; in assay [9] it was 3.98 µM (active); in [11] it was 0.316 µM (active). The results for the activity change, negative = inhibition in assay [2] and in [4] were -5.59% and 9.66%, respectively. Besides, the Potency result in [7], in [8] and in [10] was “inactive” throughout.
As to `c1ccc([C@H](c2cccc3c2ccc2ccccc23)[C@H](c2ccccc2)c2cccc3c2ccc2ccccc23)cc1`, the Potency in assay [1] is over 11.4 µM; in [5] it was over 46 µM; in assay [6], over 9.22 µM. Besides, the activity change, negative = inhibition is 15.9% in assay [2] and -0.573% in assay [4]. Besides, the Potency result in [3], in assay [7] and in assay [8] was “inactive” throughout.
On to `Cc1cc(SCC(=O)c2ccc(Br)cc2)cc(C)[o+]1`, for which the Potency was over 11.4 µM in assay [1]; 3.98 µM (active) in [3]; over 46 µM in [5]; over 9.22 µM in assay [6]; 2.51 µM (active) in assay [9]. Further, the results for the activity change, negative = inhibition in [2] and in assay [4] were -6.95% and 27.1%, respectively. In addition, the Potency result in [7] and in [8] was “inactive” in each case.
As to `CC(=O)O[C@H]1CC[C@@]2(C)[C@@H](CC[C@H]3[C@H]2CC(=O)[C@@]2(C)[C@@H]3C[C@H]3CC(C)=CC(=O)[C@H]32)C1`, the Potency in [1] is over 11.4 µM; in assay [5], over 46 µM; in [6], over 9.22 µM. Further, the activity change, negative = inhibition in assay [2] was 5.01%; in [3], -9% [at 2.29 µM]; in assay [4] it was 22%. The Potency entry in assay [7] and in [8] was “inactive” each time.
As for `CN(N=O)c1ccc(/C=C\c2ccnc3ccccc23)cc1`, the Potency is over 11.4 µM in assay [1], 0.158 µM (active) in assay [3], over 46 µM in [5] and over 9.22 µM in assay [6]. In addition, the activity change, negative = inhibition was -0.154% in [2] and 7.28% in [4]. Besides, the Potency entry in [7] is “inactive”.
Turning to `N#CCCn1c(=O)c(-c2cccc(C#N)c2)nc2cnc(Oc3ccccc3)nc21`, the Potency is over 11.4 µM in assay [1], 20 µM (active) in assay [3], over 9.22 µM in assay [5] and over 46 µM in [6]. Also, the figures for the activity change, negative = inhibition in [2] and in [4] were -17.5% and -7.09%, respectively. Besides, the Potency result in assay [7] and in assay [8] was “inactive” throughout.
As to `CCC(=O)OCN1C(=O)C=CC1=O`, the Potency in assay [1] was over 11.4 µM; in assay [3] it was 3.16 µM (active); in [5] it was over 46 µM; in assay [6], over 9.22 µM. The results for the activity change, negative = inhibition in [2] and in [4] were -2.18% and -27.8%, respectively. The Potency result in [7] and in [8] was “inactive” in each case.
Turning to `N/C(=N\O)c1cn([C@@H]2O[C@@H](CO)[C@H](O)[C@@H]2O)c2ncnc(NO)c12`, the Potency was over 11.4 µM in [1], over 46 µM in assay [5] and over 9.22 µM in assay [6]. In addition, the activity change, negative = inhibition is 5.84% in [2], -18.7% [at 2.29 µM] in assay [3] and 19.5% in assay [4]. The Potency entry in [7] and in [8] was “inactive” throughout.
